This passage reports binding signal results from publication PMC7862700, “An all-to-all approach to the identification of sequence-specific readers for epigenetic DNA modifications on cytosine”.

Holding throughout (assay): DAPPL (digital affinity profiling via proximity ligation, sequencing); 10 mM Tris-HCl pH 7.5, 50 mM NaCl, 1 mM DTT, 4% glycerol, room temperature, 30 min; GST-TFs on glutathione beads, 16-mer random dsDNA library, 0.1% formaldehyde crosslink after washing; high values mean tight binding
In one assay the target is T1, FEV (Homo sapiens, UniProt Q99581 1-238).
T1 sequence: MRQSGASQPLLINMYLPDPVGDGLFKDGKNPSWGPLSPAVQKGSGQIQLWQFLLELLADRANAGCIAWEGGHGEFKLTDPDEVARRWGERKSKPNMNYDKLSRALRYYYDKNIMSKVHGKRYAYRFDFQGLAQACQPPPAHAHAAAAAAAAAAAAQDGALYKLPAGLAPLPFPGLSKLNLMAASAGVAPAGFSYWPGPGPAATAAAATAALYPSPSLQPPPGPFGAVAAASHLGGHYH
Conditions: protein: recombinant; tags: N-terminal GST; dsDNA, one strand shown. In short, it runs like this:
(§1)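 Binding signal is each hexamer's read frequency for a factor divided by its frequency in the tag-only sample. The factors were GST-fused human transcription factors from yeast, captured on glutathione beads, DNA-barcoded and pooled with that sample. Pools were incubated with 200 nmole of a random double-stranded 16-mer DNA library in Tris/NaCl/DTT/glycerol buffer at room temperature for 30 min, then washed, crosslinked with 0.1% formaldehyde, proximity-ligated with BsaI/T4 ligase (1 h, 37 °C), PCR-amplified and sequenced on an Illumina NextSeq500.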

The next assay addresses ETV5 (Homo sapiens, UniProt P41161 1-510). The conditions noted are these: protein: recombinant; tags: N-terminal GST; dsDNA, one strand shown. An outline of the steps:
as §1

For a further assay, the target named is HSF1 (Homo sapiens, UniProt Q00613 1-529). Conditions: protein: recombinant; tags: N-terminal GST; chain copies: 3; dsDNA, one strand shown. In short, it runs like this:
as §1

In another assay the target is T2, SPIC (Homo sapiens, UniProt Q8N5J4 1-248).
T2 sequence: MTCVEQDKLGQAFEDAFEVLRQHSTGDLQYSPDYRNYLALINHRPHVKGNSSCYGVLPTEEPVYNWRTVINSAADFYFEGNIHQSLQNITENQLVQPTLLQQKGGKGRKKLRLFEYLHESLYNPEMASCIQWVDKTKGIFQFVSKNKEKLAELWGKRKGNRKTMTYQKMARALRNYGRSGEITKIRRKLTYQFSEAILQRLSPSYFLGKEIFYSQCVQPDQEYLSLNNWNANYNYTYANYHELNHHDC
Conditions: protein: recombinant; tags: N-terminal GST; dsDNA, one strand shown. An outline of the steps:
as §1

Another assay has as its target ELF4 (Homo sapiens, UniProt Q99607 1-663). Conditions: protein: recombinant; tags: N-terminal GST; dsDNA, one strand shown. In short, it runs like this: as §1
The next assay deals with T3, ELK4 (Homo sapiens, UniProt P28324-2 1-405).
T3 sequence: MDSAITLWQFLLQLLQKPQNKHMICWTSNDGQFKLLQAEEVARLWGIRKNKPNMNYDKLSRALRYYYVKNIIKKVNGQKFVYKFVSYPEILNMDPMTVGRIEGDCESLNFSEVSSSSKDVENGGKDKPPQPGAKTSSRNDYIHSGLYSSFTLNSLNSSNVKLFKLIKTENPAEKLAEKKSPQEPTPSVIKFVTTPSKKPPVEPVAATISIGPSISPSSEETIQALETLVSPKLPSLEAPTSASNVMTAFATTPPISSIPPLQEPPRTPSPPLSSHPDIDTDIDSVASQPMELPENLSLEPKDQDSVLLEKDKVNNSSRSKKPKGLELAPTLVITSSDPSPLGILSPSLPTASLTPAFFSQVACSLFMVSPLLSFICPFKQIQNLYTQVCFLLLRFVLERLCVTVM
The conditions noted are these: protein: recombinant; tags: N-terminal GST; dsDNA, one strand shown. In short, it runs like this:
as §1

In the next assay the target is T4, ETV2 (Homo sapiens, UniProt O00321 1-342).
T4 sequence: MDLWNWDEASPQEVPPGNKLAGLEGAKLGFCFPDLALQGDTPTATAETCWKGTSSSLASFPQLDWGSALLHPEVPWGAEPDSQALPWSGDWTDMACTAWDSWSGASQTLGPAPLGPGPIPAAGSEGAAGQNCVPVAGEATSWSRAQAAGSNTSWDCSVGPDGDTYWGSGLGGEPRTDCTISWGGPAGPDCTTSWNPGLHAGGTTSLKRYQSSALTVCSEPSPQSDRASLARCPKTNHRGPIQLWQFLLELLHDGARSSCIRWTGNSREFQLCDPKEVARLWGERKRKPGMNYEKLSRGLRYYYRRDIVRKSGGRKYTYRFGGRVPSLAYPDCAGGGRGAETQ
Conditions: protein: recombinant; tags: N-terminal GST; dsDNA, one strand shown. An outline of the steps:
as §1

A further assay addresses T5, ELF3 (Homo sapiens, UniProt P78545 1-371).
T5 sequence: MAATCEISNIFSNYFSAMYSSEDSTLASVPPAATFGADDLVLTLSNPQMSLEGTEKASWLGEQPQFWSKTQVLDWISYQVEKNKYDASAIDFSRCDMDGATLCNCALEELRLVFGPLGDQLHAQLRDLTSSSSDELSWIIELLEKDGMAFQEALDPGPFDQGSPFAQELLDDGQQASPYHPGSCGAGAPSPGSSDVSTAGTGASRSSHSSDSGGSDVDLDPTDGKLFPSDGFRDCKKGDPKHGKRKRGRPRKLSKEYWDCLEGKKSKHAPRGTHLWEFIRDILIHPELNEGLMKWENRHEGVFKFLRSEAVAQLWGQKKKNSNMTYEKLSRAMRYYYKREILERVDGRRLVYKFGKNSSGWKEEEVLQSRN
The conditions noted are these: protein: recombinant; tags: N-terminal GST; dsDNA, one strand shown. An outline of the steps:
as §1

For the next assay, the target named is CRX (Homo sapiens, UniProt O43186 1-299). The conditions noted are these: protein: recombinant; tags: N-terminal GST; dsDNA, one strand shown. In short, it runs like this: as §1
CRX, sequence (O43186 whole entry): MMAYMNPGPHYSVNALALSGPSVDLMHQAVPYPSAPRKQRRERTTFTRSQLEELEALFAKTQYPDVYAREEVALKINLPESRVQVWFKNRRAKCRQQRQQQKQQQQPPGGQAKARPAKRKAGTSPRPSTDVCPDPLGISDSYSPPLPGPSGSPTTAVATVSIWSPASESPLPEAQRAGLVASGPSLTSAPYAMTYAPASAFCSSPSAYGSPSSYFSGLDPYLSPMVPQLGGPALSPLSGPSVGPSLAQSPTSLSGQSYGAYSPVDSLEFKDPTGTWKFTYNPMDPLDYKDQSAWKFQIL
The target of the next assay is ETV1 (Homo sapiens, UniProt P50549 1-477). Conditions: protein: recombinant; tags: N-terminal GST; dsDNA, one strand shown. In short, it runs like this:
as §1

In a further assay the target is T6, ERF (Homo sapiens, UniProt P50548 1-548).
T6 sequence: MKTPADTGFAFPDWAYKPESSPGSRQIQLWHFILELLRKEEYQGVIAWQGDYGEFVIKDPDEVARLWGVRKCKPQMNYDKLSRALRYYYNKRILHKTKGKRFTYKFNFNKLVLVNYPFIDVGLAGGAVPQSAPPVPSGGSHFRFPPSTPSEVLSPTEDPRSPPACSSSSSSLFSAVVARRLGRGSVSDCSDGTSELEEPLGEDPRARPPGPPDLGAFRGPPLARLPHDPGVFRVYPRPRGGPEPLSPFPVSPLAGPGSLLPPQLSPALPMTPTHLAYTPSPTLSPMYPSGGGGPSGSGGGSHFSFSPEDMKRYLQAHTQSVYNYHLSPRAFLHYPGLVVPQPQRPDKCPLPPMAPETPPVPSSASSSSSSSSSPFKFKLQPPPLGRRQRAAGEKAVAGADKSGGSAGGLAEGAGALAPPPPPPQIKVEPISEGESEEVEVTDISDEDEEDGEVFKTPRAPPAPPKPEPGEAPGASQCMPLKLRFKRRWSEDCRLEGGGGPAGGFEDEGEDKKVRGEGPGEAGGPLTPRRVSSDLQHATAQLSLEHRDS
Conditions: protein: recombinant; tags: N-terminal GST; dsDNA, one strand shown. In short, it runs like this: as §1

In the next assay the target is T7, ETV3L (Homo sapiens, UniProt Q6ZN32 1-361).
T7 sequence: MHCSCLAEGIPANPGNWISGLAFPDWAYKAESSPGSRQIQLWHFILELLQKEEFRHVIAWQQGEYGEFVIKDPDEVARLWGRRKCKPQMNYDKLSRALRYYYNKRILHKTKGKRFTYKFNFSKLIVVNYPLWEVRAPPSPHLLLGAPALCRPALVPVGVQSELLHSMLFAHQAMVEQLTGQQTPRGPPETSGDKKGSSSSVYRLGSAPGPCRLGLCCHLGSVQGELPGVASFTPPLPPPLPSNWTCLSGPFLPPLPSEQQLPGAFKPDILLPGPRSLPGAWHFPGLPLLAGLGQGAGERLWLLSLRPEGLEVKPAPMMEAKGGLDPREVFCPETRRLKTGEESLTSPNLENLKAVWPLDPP
Conditions: protein: recombinant; tags: N-terminal GST; dsDNA, one strand shown. In short, it runs like this: as §1

Another assay has as its target T8, ETS2 (Homo sapiens, UniProt P15036 1-469).
T8 sequence: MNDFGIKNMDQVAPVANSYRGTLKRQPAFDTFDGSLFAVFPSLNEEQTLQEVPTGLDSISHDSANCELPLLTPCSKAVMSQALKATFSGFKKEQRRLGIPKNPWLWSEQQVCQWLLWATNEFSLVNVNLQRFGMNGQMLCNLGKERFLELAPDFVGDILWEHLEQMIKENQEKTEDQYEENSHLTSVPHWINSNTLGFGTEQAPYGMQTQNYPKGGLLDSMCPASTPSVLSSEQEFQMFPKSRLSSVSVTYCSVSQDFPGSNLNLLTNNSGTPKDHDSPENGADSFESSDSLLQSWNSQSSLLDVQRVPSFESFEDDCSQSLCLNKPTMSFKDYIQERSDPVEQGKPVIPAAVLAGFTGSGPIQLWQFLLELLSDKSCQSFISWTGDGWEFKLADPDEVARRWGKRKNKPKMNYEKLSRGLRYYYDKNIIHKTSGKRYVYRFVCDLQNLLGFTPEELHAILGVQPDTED
The conditions noted are these: protein: recombinant; tags: N-terminal GST; dsDNA, one strand shown. In short, it runs like this:
as §1

Another assay addresses T9, SPDEF (Homo sapiens, UniProt O95238 1-335).
T9 sequence: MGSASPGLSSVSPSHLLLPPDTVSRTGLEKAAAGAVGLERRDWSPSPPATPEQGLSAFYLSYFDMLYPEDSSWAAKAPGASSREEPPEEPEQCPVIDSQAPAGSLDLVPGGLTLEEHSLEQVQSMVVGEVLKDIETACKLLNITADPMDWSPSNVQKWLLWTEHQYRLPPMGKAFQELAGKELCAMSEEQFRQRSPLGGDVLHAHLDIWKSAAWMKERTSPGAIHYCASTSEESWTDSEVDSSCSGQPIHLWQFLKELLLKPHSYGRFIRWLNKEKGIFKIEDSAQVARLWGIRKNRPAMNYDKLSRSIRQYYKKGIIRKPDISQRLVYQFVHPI
The conditions noted are these: protein: recombinant; tags: N-terminal GST; dsDNA, one strand shown. In short, it runs like this: as §1

The next assay has as its target T10, ETV7 (Homo sapiens, UniProt Q9Y603 1-341).
T10 sequence: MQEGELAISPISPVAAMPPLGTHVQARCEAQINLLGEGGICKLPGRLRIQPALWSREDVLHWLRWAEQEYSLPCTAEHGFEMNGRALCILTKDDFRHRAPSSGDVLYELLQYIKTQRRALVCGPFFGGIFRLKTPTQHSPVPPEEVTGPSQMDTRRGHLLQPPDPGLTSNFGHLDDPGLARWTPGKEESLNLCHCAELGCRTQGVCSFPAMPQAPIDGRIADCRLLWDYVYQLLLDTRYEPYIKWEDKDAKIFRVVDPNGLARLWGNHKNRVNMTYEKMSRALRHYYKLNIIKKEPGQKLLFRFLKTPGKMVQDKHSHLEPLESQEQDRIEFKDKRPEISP
The conditions noted are these: protein: recombinant; tags: N-terminal GST; dsDNA, one strand shown. In short, it runs like this: as §1

A further assay deals with T11, ELF5 (Homo sapiens, UniProt Q9UKW6-2 1-255).
T11 sequence: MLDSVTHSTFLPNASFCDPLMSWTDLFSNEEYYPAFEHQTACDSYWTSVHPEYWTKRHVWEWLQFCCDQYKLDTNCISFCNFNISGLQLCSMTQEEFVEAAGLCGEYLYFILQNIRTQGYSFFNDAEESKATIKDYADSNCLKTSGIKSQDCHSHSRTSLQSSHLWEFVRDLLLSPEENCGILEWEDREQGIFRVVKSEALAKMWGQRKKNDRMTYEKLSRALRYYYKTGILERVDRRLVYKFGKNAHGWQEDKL
The conditions noted are these: protein: recombinant; tags: N-terminal GST; dsDNA, one strand shown. An outline of the steps:
as §1

The target of the next assay is T12, ETV3 (Homo sapiens, UniProt P41162-2 1-143).
T12 sequence: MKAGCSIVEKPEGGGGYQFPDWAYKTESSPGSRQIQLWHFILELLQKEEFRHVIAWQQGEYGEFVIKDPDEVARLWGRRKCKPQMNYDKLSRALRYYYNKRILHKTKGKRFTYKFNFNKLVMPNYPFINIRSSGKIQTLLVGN
The conditions noted are these: protein: recombinant; tags: N-terminal GST; dsDNA, one strand shown. An outline of the steps:
as §1

Another assay concerns the target ETV6 (Homo sapiens, UniProt P41212 1-452). The conditions noted are these: protein: recombinant; tags: N-terminal GST; dsDNA, one strand shown. In short, it runs like this:
as §1

ETV6, sequence (P41212 whole entry): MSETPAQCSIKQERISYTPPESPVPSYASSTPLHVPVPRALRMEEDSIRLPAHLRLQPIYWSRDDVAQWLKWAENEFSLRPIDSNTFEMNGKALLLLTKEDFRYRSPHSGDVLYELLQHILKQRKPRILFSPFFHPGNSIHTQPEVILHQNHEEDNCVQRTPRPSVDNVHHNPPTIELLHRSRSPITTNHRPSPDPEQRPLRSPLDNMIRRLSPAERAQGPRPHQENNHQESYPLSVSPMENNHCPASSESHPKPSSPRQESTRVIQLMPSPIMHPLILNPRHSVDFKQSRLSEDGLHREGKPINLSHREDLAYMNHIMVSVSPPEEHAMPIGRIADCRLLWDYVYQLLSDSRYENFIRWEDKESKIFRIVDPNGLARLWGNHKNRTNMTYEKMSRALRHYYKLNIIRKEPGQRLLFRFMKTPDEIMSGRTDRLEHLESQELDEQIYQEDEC
ELF4, sequence (Q99607 whole entry): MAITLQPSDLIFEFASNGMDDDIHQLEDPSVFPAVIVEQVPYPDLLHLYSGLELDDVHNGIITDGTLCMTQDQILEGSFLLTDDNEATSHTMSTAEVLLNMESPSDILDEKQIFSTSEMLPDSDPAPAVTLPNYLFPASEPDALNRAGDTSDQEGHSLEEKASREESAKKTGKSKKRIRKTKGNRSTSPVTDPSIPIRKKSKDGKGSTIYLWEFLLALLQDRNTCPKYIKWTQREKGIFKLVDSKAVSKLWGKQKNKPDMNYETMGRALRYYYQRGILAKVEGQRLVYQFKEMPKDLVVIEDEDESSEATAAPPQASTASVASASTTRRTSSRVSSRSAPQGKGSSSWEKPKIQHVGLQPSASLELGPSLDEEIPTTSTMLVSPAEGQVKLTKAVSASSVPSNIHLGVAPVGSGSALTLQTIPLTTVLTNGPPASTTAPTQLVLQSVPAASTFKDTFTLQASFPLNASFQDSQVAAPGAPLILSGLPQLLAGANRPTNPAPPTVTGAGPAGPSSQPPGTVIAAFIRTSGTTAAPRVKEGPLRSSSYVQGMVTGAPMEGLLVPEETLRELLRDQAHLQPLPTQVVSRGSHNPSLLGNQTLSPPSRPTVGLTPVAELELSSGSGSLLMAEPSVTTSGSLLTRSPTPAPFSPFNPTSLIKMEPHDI
ETV5, sequence (P41161 whole entry): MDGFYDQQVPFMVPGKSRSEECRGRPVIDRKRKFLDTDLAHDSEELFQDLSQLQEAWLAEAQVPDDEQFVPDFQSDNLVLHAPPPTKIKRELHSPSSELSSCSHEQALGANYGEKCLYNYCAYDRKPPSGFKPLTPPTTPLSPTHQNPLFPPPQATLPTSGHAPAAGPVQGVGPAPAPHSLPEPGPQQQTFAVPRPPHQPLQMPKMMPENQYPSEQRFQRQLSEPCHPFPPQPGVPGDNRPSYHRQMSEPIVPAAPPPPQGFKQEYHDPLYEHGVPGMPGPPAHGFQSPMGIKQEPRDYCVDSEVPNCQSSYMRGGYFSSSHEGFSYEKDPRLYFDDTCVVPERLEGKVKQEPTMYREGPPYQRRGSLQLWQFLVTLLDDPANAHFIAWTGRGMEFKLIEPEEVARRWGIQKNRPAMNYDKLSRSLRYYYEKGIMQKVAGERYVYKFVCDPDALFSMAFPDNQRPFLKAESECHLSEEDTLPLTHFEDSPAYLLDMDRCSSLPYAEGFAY
HSF1, sequence (Q00613 whole entry): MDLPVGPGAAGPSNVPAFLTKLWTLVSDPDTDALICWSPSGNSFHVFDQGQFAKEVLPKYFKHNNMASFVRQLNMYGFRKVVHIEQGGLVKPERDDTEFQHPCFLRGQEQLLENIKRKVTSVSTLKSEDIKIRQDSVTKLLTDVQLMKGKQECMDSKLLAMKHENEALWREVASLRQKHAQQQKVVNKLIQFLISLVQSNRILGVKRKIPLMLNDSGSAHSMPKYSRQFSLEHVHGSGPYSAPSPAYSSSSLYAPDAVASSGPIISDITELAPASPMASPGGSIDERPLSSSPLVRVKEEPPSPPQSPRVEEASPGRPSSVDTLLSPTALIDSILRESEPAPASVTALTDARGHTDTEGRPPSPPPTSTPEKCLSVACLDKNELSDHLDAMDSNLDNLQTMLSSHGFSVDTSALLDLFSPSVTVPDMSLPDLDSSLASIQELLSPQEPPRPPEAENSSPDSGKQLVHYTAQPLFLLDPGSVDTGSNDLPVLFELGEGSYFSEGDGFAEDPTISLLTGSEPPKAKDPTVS
ETV1, sequence (P50549 whole entry): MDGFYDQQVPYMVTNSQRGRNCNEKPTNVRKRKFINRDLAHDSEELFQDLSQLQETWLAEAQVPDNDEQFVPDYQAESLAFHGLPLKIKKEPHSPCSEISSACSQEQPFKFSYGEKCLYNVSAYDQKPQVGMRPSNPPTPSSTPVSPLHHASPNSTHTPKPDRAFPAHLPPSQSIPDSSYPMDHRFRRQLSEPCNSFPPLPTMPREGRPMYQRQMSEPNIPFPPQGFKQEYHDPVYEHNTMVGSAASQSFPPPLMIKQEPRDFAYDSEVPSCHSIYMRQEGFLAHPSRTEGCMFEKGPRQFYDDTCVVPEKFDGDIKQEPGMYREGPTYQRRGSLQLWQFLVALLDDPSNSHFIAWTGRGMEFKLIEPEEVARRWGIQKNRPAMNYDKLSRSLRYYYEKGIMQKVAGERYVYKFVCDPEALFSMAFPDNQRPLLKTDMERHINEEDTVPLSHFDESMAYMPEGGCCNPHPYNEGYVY

As to ACATAT, the binding signal in the assay with FEV was 1.29 fold enrichment (6-mer frequency, TF over GST control); with ETV5, 1.32 fold enrichment (6-mer frequency, TF over GST control); with HSF1, 1.04 fold enrichment (6-mer frequency, TF over GST control); with SPIC, 1.36 fold enrichment (6-mer frequency, TF over GST control); in the assay with ELF4 it was 1.3 fold enrichment (6-mer frequency, TF over GST control); in the assay with ELK4, 1.22 fold enrichment (6-mer frequency, TF over GST control). Further, the binding signal is 1.28 fold enrichment (6-mer frequency, TF over GST control) with ETV2; 1.25 fold enrichment (6-mer frequency, TF over GST control) in the assay with ELF3; 1.12 fold enrichment (6-mer frequency, TF over GST control) with CRX; 1.26 fold enrichment (6-mer frequency, TF over GST control) in the assay with ETV1; 1.34 fold enrichment (6-mer frequency, TF over GST control) in the assay with ERF; 1.29 fold enrichment (6-mer frequency, TF over GST control) in the assay with ETV3L. For the same sequence, the binding signal in the assay with ETS2 was 1.27 fold enrichment (6-mer frequency, TF over GST control); in the assay with SPDEF, 1.38 fold enrichment (6-mer frequency, TF over GST control); with ETV7, 1.37 fold enrichment (6-mer frequency, TF over GST control); with ELF5, 1.2 fold enrichment (6-mer frequency, TF over GST control); with ETV3, 1.28 fold enrichment (6-mer frequency, TF over GST control); with ETV6, 1.21 fold enrichment (6-mer frequency, TF over GST control).
